Screens from PubChem.
Only some compounds are listed: those with a hit (about 2.8% of all), similar ones and a draw of the others.
pAkt inh: Akt phosphorylation inhibition; actives 0.32% (n = 360,000); activity change, % for hits at 50 µM; AID 651550; Neuro2A IGF-stimulated pAkt S473 HTRF, 20 min; stronger effect = lower value; in the data active means activity change below about -80%; inconclusive means mostly about -51% to -80%
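Neuro2A cells in DMEM with 0.5% FBS, overnight at 37 deg C, given compound at single 50 µM final, then IGF (6 nM final) for 20 min at 37 deg C. Lysed; phospho-Akt Ser473 by HTRF after 24 h, 665/615 ratio.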
PI4K2A inh: blocks human PI4K2A kinase activity. Q9BTU6. purified PI4K2A, ADP-Glo luminescence, 1 h; stronger effect = lower value. activity change, negative = inhibition, % at 76.9 µM. actives 0.13% (n = 420,000). AID 1346378; in the data active means activity change below about -50%; inconclusive means mostly about -30% to -49%
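In this quantitative HTS, ADP production by PI4K2A was quantified luminescently after 1 h at ambient temperature; 100 microM adenosine served as plate-quality control.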
RGS4 inh: inhibitors of human regulator of G protein signaling 4 | P49798 | Transcreener GDP fluorescence polarization, RGS4-accelerated GTP hydrolysis | Potency, µM (top dose mostly 114 µM), most hits filed as inhibitors | actives 0.039% (n = 390,000) | AID 504845; active means well fitted inhibition curve with a large enough effect; inconclusive means small, poorly fitted or top-dose-only effect; inactive means no such curve, though single readings can be large or run the other way; further: nearly all actives have a fitted effect of over 75% in size
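MLSMR compounds (23 nl, pin-transferred) preincubated 10 min at room temperature with a 500nM (2x) first reagent, then RGS4 at 900nM (2x) plus Transcreener GDP mix added; fluorescence polarization (620/688 nm) read before and after 90 min at 30 °C.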
LDHA block: LDHA (human) enzyme inhibition | P00338 | purified LDHA, NADH/diaphorase-resazurin fluorescence; stronger effect = lower value | actives 0.15% (n = 480,000) | activity change, % (values are at about 110 or 230 µM); in the data active means activity change below about -30%; inconclusive means mostly about -25% to -30%
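Remaining NADH was detected by diaphorase (0.133 mg/mL) converting 37 µM resazurin to fluorescent resorufin, read at 0 and 20 minutes. The preceding 5-minute room-temperature reaction used 2 nM LDHA, 0.2 mM sodium pyruvate and 0.06 mM NADH at pH 7.4.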
D3 ag: agonists of human D3 dopamine receptor; max activation, %; D3R DiscoveRx beta-arrestin cells, luminescence, 90 min; actives 0.58% (n = 410,000); P35462; AID 652048; in the data active means max activation above about 30%
Target sequence (P35462 whole entry, looked up): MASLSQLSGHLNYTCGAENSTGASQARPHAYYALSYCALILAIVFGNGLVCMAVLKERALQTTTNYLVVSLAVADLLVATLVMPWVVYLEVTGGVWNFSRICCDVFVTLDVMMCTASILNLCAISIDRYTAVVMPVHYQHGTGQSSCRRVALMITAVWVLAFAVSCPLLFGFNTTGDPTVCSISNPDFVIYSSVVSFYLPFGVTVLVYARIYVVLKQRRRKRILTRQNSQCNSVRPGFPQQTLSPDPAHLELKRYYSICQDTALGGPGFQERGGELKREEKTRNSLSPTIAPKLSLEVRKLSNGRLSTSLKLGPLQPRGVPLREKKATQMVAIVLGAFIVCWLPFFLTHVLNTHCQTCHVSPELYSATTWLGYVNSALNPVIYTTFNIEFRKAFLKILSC
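Agonist-mode cell screen: cells plated at 1500/well and incubated overnight at 37 °C, then exposed to library compounds for 90 min at 37 °C. Detection reagent was added for 30–60 min at room temperature, and luminescence was read.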
DRD3 antagonist: blocks the human D3 dopamine receptor | P35462 | D3R cells, DiscoveRx beta-arrestin luminescence, antagonist mode; stronger effect = lower value | max response, negative = inhibition, % | actives 2.5% (n = 360,000); in the data active means max response below about -50%; inconclusive means no clear call, values can overlap the other calls
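Cells plated overnight at 1500 cells/well, then exposed to library compounds with dopamine controls for 90 minutes at 37 degrees C. DiscoveRx reagent added for 30–60 minutes at room temperature; luminescence read, quantitative HTS format.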
Of the large screens only hits and unclear results are named; the others gave an inactive call.

O=C(CCNC(=O)Cn1ccc2ccccc2c1=O)NCCCN1CCN(c2ccccc2F)CC1	DRD3 antagonist -68
CCC(=O)NC1=C(Cl)C(=O)C(NC(=O)CC)=C(Cl)C1=O	PI4K2A inh inconclusive, DRD3 antagonist -62.0
CCSc1nc2n(n1)C(c1cccnc1)C1=C(CC(C)(C)CC1=O)N2 (centres undefined)	none (no result: pAkt inh, PI4K2A inh, RGS4 inh, D3 ag, DRD3 antagonist)
COc1cccc(Nc2c(-c3cccc(O)c3)nc3cccc(C)n23)c1	none (no result: pAkt inh, PI4K2A inh, RGS4 inh, D3 ag, DRD3 antagonist)
Cc1nc(N2CCN(Cc3ccc4c(c3)OCO4)CC2)[nH]c(=O)c1Cc1cccc2ccccc12	none (no result: pAkt inh, PI4K2A inh, RGS4 inh, D3 ag, DRD3 antagonist)
CCCCCCC/C=N/NC(N)=S	none (no result: pAkt inh, PI4K2A inh, RGS4 inh, D3 ag, DRD3 antagonist)
CC1=Nc2ccccc2/C1=C/c1sc(=N)n(-c2nccs2)c1O	DRD3 antagonist -96.1
CC(=O)c1cccc(NC(=O)c2cccc(NC(=O)c3ccco3)c2)c1	RGS4 inh inconclusive
CSc1nc2n(n1)C(c1cc(Br)ccc1F)C(C(=O)N(C)C)=C(C)N2 (centres undefined)	DRD3 antagonist -70.5
CC(C)NC(=O)c1ccc2c(c1)nc1n2CCN(CCO)C1	none (no result: pAkt inh, PI4K2A inh, RGS4 inh, D3 ag, DRD3 antagonist)
Cc1ccsc1C(=O)N1CCC1(C)C(=O)NS(=O)(=O)c1ccccc1C(F)(F)F (centres undefined)	D3 ag 98.5 (no result: RGS4 inh)
COc1ccc(NC(=O)N2CCCC(c3ccccc3)C2)cc1 (centres undefined)	D3 ag 32.8
c1ccc2c(c1)CCN(c1ncnc3c1[nH]c1ccccc13)C2	DRD3 antagonist -53
CCN(CC)CCN(C(=O)c1ccc2c(c1)OCCO2)c1nc2cc(C)cc(C)c2s1	DRD3 antagonist inconclusive
CN1CCN(c2nc(-c3ccco3)cc(C(F)(F)F)n2)CC1	DRD3 antagonist -92.0 (no result: pAkt inh)
O=C(O)CN1CCC(C(=O)O)CC1	none (no result: pAkt inh, PI4K2A inh, RGS4 inh, D3 ag, DRD3 antagonist)
OC(CNCC1COc2ccccc2O1)COCc1cccs1 (centres undefined)	DRD3 antagonist -71.5
CC(=O)/C(=N\Nc1cccc(Cl)c1)Sc1nnc(-c2ccccc2)n1-c1ccccc1	DRD3 antagonist -54
CC1=NN(c2nc(-c3ccc(C)cc3)cs2)C(=O)C1N=Nc1ccccc1O (centres undefined)	DRD3 antagonist -64
COc1ccc(/C=C2\CN(Cc3ccccc3)C/C(=C\c3ccc(OC)c(O)c3)C2=O)cc1O	DRD3 antagonist -53.4
O=C(CCl)N1CCN(C/C=C/c2ccccc2)CC1	none (no result: pAkt inh, PI4K2A inh, RGS4 inh, D3 ag, DRD3 antagonist)
O=C1C=CC=C/C1=C\N(O)c1ccccc1	none (no result: pAkt inh, PI4K2A inh, RGS4 inh, D3 ag, DRD3 antagonist)
N#Cc1nc(Cc2cccc3ccccc23)oc1NCc1ccc(F)cc1	pAkt inh -107.5%
CC(=O)N1CCC(C(=O)Nc2ccccc2)(N(Cc2ccccc2)C(=O)c2cccnc2)CC1	pAkt inh -112.6%
C(=N\N1CCN(Cc2cccc3ccccc23)CC1)/c1cccs1	none
O=[N+]([O-])c1cc(Br)ccc1NS(=O)(=O)c1ccccc1	none
CCC/C(=N\NC(N)=S)c1ccccc1	none (no result: pAkt inh, PI4K2A inh, RGS4 inh, D3 ag, DRD3 antagonist)
O=C1C(C=Nc2ccccc2O)=C(O)c2ccccc21	none
Cc1nc([N+](=O)[O-])c(Br)n1Cc1ccc(Cl)c(Cl)c1	DRD3 antagonist -76.2
CC(C)NC(=O)Nc1nnc([C@@H]2C[C@H](O)[C@@H](CO)O2)s1	D3 ag 38 (no result: RGS4 inh)
COCCCNC(=S)Nc1cc(C)c(C)cc1C	none
CN1CCN(CCCNCc2cn(CCC#N)c3ccccc23)CC1	LDHA block -40.2
O=C(c1cc2n(n1)C(C(F)(F)F)CC(c1ccco1)N2)N1CCc2ccccc2C1 (centres undefined)	none
